Screens (PubChem)
Only some compounds are listed: those with a hit (about 3.5% of all), similar ones and a draw of the others.
MITF primary: blocks human microphthalmia-associated transcription factor; O75030; AlphaScreen MITF homodimerization, bead proximity signal; inhibition, % at 2.6 µM; 650,000 compounds, 0.91% hits; AID 1259374; in the data active means inhibition above about 50%
TEAD-YAP block: TEAD-YAP interaction inhibition | HEK-TIYL cells, TEAD-Gal4/YAP UAS-luciferase luminescence | inhibition, % at 9.12 µM | 640,000 compounds, 1.4% hits | AID 1259422; in the data active means inhibition above about 32%
GPR151 activ: activators of human GPR151; PathHunter beta-arrestin GPR151 cells, luminescence; activation, % at 11.2 µM; 650,000 compounds, 1% hits; in the data active means activation above about 4.9%
Target sequence (Q8TDV0 whole entry, looked up): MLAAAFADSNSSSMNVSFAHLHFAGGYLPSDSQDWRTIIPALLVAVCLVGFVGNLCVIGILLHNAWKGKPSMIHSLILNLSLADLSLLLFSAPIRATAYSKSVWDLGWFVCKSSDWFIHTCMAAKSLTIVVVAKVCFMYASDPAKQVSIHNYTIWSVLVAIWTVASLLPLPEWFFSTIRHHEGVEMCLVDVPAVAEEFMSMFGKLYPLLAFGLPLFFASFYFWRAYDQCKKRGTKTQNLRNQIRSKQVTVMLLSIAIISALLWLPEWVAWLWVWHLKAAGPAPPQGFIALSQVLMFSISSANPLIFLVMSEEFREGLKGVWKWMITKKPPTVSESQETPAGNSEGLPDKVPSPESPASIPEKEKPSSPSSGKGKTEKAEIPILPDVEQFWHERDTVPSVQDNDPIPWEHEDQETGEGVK
FBW7 act: human FBW7 E3 ligase activation, primary screen; Q969H0; AlphaScreen FBW7–phospho-cyclin E peptide binding, activator screen; normalized activity (activation), % at 26.1 µM; 650,000 compounds, 0.13% hits; in the data active means normalized activity above about 1.9%;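 further: purified mutant Fbw7 with reduced substrate affinity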
Numbers stand for hits; - = inactive.

SMILES	MITF primary	TEAD-YAP block	GPR151 activ	FBW7 act
COc1cc(/C=C2/SC(=S)N(CCC(=O)O)C2=O)ccc1O	-	32.5	-	-
CC(C)(C)c1ccc(C(=O)Nc2cccc(F)c2)cc1	-	41.7	-	-
N#CC(C#N)=C1C=CC=CN1/C(=C\c1ccccc1)C(=O)c1ccccc1	-	-	-	-
COc1cc(NC(=O)c2sc3ncnc(N(C)c4ccccc4)c3c2C)cc(OC)c1OC	-	50	-	-
O=c1/c(=C\c2ccc3c(c2)OCO3)sc2nc3ccccc3n12	-	37.7	-	-
O=C(Nc1ccc(Cl)cc1)c1cc(Cl)ccc1[N+](=O)[O-]	-	-	-	-
COc1ccccc1-n1c(=O)[nH]c2c(C(N)=O)nc(-c3cccc(O)c3)nc21	-	34	-	-
N#Cc1cc([N+](=O)[O-])ccc1NC(=O)COC(=O)C1CC1	-	-	-	-
COc1ccc(C)cc1S(=O)(=O)N1CCCC(C(N)=O)C1 (stereo unspecified)	-	-	-	-
CCn1c(SC)nnc1C1CCCN(CC(=O)N2CCCc3ccccc32)C1 (stereo unspecified)	-	-	-	-
COc1ccc(/C=C2\SC(=O)N(CCCC(=O)Nc3ccc(C(=O)O)cc3)C2=O)cc1	-	88	-	-
CCc1ncn(-c2ccc(Nc3nccc(-c4cccc(N5CCOCC5)c4)n3)cc2)n1	-	46	-	-
COc1cc(Nc2nc(Nc3ccc(NC(C)=O)cc3)c3ncn(C4CCCCC4)c3n2)cc(OC)c1OC	-	-	-	-
COc1ccc(-n2c(SCC(=O)Nc3ccccc3OC)nc3ccsc3c2=O)cc1	-	-	-	-
COCCN1CCN(Cc2nc(-c3ccccn3)no2)CC1	-	-	-	-
O=C(O)c1ccc2c(c1)C1C=CCC1C(c1ccccc1F)N2 (stereo unspecified)	56	-	-	-
Cc1ccccc1N=Cc1sc2ccccc2c1O	-	53	-	-
CCOC(=O)c1ccc(NC(=O)CSc2nc3c(sc(=S)n3-c3ccc(OCC)cc3)c(=O)n2-c2ccccc2)cc1	-	-	-	-
Cc1nc2ccccc2n1CC(O)COc1ccc(C(C)(C)C)cc1 (stereo unspecified)	-	47	-	-
CCC1=Nc2cc(C(=O)NCC(OC)OC)ccc2Sc2ccc(C)cc21	-	60	-	-
Cc1cnc(Nc2ccc3ncccc3c2)nc1Nc1ccc2c(c1)OCO2	-	44	-	-
O=C(N/N=C/c1ccc(O)cc1O)c1ccc(CN2C(=O)c3cccc4cccc2c34)cc1	-	33	-	-
Cc1csc(NC(=O)c2sc3nc4c(c(C(F)(F)F)c3c2N)CCCC4)n1	-	65	-	-
CN(C)c1cccc(Nc2nc(NCc3ccccc3)c3[nH]cnc3n2)c1	-	-	-	2.4
O=C1CCCC2=C1C(c1ccncc1)Nc1ccc(C(=O)c3ccccc3)cc1N2 (stereo unspecified)	-	-	-	-
SMILES	MITF primary	TEAD-YAP block	GPR151 activ	FBW7 act
COc1cccc(/C=N/NC(=O)Cn2c3ccccc3c(=O)c3ccccc32)c1O	-	50	-	-
C/C(=N\Nc1ccc(C(F)(F)F)cc1[N+](=O)[O-])C1CC1	-	-	-	-
COc1ccc(-c2cccc3cnc(Nc4ccc(-n5cnc(N6CCOCC6)n5)cc4)nc23)cc1F	-	-	-	-
Cc1ccc(C(=O)COC(=O)c2cc(-c3ccc(C)c(C)c3)nc3ccc(C)cc23)cc1	-	-	-	-
COc1ccc(NC(=O)Cc2ccc(OC)c(OC)c2)c(OC)c1	-	-	-	-
C=CCNC(=O)/C(C#N)=C/c1c(Oc2ccccc2C)nc2c(C)cccn2c1=O	-	40.7	-	-
CCN(C1=C(Cl)C(=O)N(c2ccccc2)C1=O)c1ccccc1	-	-	-	-
O=C(NC1(c2ccccc2)CC1)c1cc(COc2ccc3ncccc3c2)on1	-	58	-	-
Cc1cc(NS(=O)(=O)c2ccc(NC(=O)c3cccc(C(F)(F)F)c3)cc2)no1	-	-	-	-
C=CCNC(=O)CN(c1ccc(Cl)cc1)S(=O)(=O)c1ccc(OC)cc1	-	-	-	-
Nc1ccc(-c2nc3cc(N)ccc3o2)cc1	-	49	-	-
CC1CCN(S(=O)(=O)c2cccc(C(=O)Oc3cccc(NC(=O)c4ccccc4)c3)c2)CC1	-	36.6	-	-
COc1ccc(C(=O)Nc2noc3ccccc23)cc1	-	86	-	-
O=c1c(=NNc2ccccc2)c(=O)c2ccccc12	-	-	-	-
COc1cc(Nc2ncnc3c2nc(Nc2cccc(N(C)C)c2)n3C(C)C)cc(OC)c1OC	-	-	-	-
O=C(NC1CC1)c1ccc(-c2nc(NC3CC3)c3ncn(-c4ccccc4)c3n2)cc1	-	33	-	-
COc1ccc(CCNc2nnc(Sc3nnnn3-c3ccccc3)s2)cc1OC	-	54.2	-	-
Nc1cccc(-c2nc(NCc3nc4ccccc4[nH]3)c3ncn(-c4ccccc4)c3n2)c1	-	35	-	-
COc1cccc(/C=N\Nc2nnc3c(n2)[nH]c2c(C)cccc23)c1	-	-	-	-
COC(=O)CCNc1ncnc2scc(-c3ccc(C)cc3)c12	-	36	-	-
c1cnc(Nc2nc3ncnc(Nc4ccc(N5CCOCC5)cc4)c3[nH]2)nc1	-	53.4	-	-
CC1CCc2nc(NC(=O)c3ccco3)sc2C1 (stereo unspecified)	-	73.9	-	-
CN(C)c1ccc(/C=C2\C(=O)ON=C2c2ccccc2)cc1Br	-	-	-	-
COc1ccc(Cl)cc1Nc1ccc(C(=O)O)cc1N	-	-	-	-
Cc1ccc(OCc2nc(-c3ccccn3)no2)c(Br)c1	-	39	-	-
SMILES	MITF primary	TEAD-YAP block	GPR151 activ	FBW7 act
CCN1CCN(C2=CC(=[N+]3CCCC3)CC(C)(C)C2)CC1	-	-	-	-
O=C(Nc1ccc(N2CCCC2=O)cc1)c1ccco1	-	59	-	-
COc1ccc(N2CCN(C(=O)COc3ccc(Cl)cc3Cl)CC2)nn1	-	-	-	-
O=C(NC1CCCCC1)C1CC(c2ccccc2F)=NO1 (stereo unspecified)	-	-	-	-
COc1ccc(-c2csc(Nc3ccc(C)cc3)n2)cc1[N+](=O)[O-]	-	-	-	-
Cc1ccc(C(=O)N/C(=C/c2cccs2)C(=O)N2CCOCC2)cc1	-	-	-	-
COc1ccc(/C=N/NC(=O)c2cc(-c3cccc(OC)c3)n[nH]2)cc1	-	-	-	-
C=CCNC(=O)NC(=O)COC(=O)/C=C/c1ccc(OCc2ccccc2)c(OCC)c1	-	-	-	-
CNC(=O)CN(c1cccc(Cl)c1)S(=O)(=O)c1ccc(OC)cc1	-	45	-	-
CC(C)SC1=NSC2=NC(=O)/C(=C\c3ccc([N+](=O)[O-])o3)C(=N)N21	72	-	-	-
C/C=C/c1ccc(OCCCCN2CC(C)OC(C)C2)c(OC)c1 (stereo unspecified)	-	-	-	-
Cc1c(N)cc(C(F)(F)F)cc1C(F)(F)F	-	-	-	-
c1ccc(-c2nc(NC3CCCCC3)cc(-c3cccnc3)n2)nc1	-	69	-	-
Cc1sc2c(c1C)c(=O)n(CCc1ccccc1)c(=O)n2CC(N)=O	-	-	-	-
COc1cccc2sc(Nc3nc(-c4ccccn4)cs3)nc12	-	63	-	-
